# Assay results from PubChem BioAssay (NCATS).
# Results filed as inconclusive are left out. Unmarked numbers belong to inactive results. The source made the active and inactive calls. Calls follow the shape of the dose curve; as a rule, active = well fitted cell-killing curve with a large enough effect; inconclusive = small, poorly fitted or top-dose-only effect; inactive = flat fitted curve, though single readings scatter.
# Experiment: Quantitative highthroughput screen to assess conditional lethalithy of NOMO1 cells grown in RPMI1640 with untreated serum (RPMI+s) (AID 1963876); also: nearly all actives have a fitted effect of over 35% in size;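 as to viability: 100% = DMSO wells and 0% = empty wells without cells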
# Settings: NOMO1 AML cells in RPMI+serum, CellTiter-Glo viability, 48 h; series mostly up to 45.8 µM; viability: at the top concentration
# Method in brief: (§1)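 Each medium arm—HPLM with 10% dialyzed FBS, or RPMI1640 with 5 mM glucose and 10% untreated or dialyzed FBS—was screened against an 11-point, 3-fold compound titration for 48 h at 37 °C, with CellTiter-Glo luminescence as endpoint.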
# Potency is read from the fitted curve at half-maximal effect.
Compound,viability [%],Potency
CN(C(Cc1ccc(OS(=O)(=O)c2cccc3cnccc23)cc1)C(=O)N1CCN(c2ccccc2)CC1)S(=O)(=O)c1cccc2cnccc12 (stereo not given),77,–
CC=CC[C@@H](C)C(=O)[C@H]1C(=O)N[C@@H](C(C)C)C(=O)N(C)CC(=O)N(C)[C@@H](CC(C)C)C(=O)N[C@@H](C(C)C)C(=O)N(C)[C@@H](CC(C)C)C(=O)N[C@@H](C)C(=O)N[C@H](C)C(=O)N(C)[C@@H](CC(C)C)C(=O)N(C)[C@@H](CC(C)C)C(=O)N(C)[C@@H](C(C)C)C(=O)N1C,71,–
Cc1cnc(Nc2ccc(F)cc2Cl)nc1-c1c[nH]c(C(=O)N[C@H](CO)c2cccc(Cl)c2)c1,–,1.05 µM (active)
Nc1nc2ccc(OC(F)(F)F)cc2s1,93.4,–
C=C1C(=O)OC2C=C(C)CCC=C(C)CCC12 (stereo not given),72.6,–
C=CCNc1c(O)cc2c(O)c1C[C@@H](C)C[C@H](OC)[C@@H](O)[C@@H](C)C=C(C)[C@H](OC(N)=O)[C@@H](OC)C=CC=C(C)C(=O)N2,–,10.5 µM (active)

# Experiment: Quantitative highthroughput screen to assess conditional lethalithy of NOMO1 cells grown in RPMI1640 with dialyzed fetal bovine serum (RPMI+ds) (AID 1963877); also: nearly all actives have a fitted effect of over 30% in size;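 as to viability: 100% = DMSO control wells and 0% = empty wells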
# Settings: NOMO1 in RPMI+dialyzed FBS viability, ATP luminescence, 48 h; series mostly up to 45.8 µM; viability: at the top concentration
# Method in brief: as §1
Compound,viability,Potency
CC(O)=C(C#N)C(=O)Nc1ccc(C(F)(F)F)cc1,96.8%,–
C=C1C(=CC=C2CCC[C@]3(C)[C@@H]([C@H](C)CCCC(C)(C)O)CC[C@@H]23)C[C@@H](O)C[C@@H]1O,78.6%,–
CCC[C@@H](NC(=O)[C@@H]1[C@H]2CCC[C@@H]2CN1C(=O)[C@@H](NC(=O)[C@@H](NC(=O)c1cnccn1)C1CCCCC1)C(C)(C)C)C(=O)C(=O)NC1CC1,88.4%,–
CN(C)CC=CC(=O)Nc1cc2c(Nc3ccc(F)c(Cl)c3)ncnc2cc1O[C@H]1CCOC1,–,1.87 µM (active)
CC(C)c1c(C(=O)Nc2ccccc2)c(-c2ccccc2)c(-c2ccc(F)cc2)n1CC[C@H](O)C[C@@H](O)CC(=O)O,–,16.6 µM (active)
C[C@H]1C[C@H]2[C@@H]3CCC4=CC(=O)C=C[C@]4(C)[C@@H]3C(=O)C[C@]2(C)[C@@]1(O)C(=O)CO,106%,–
OCc1ccccc1O[C@@H]1O[C@H](CO)[C@H](O)[C@H](O)[C@H]1O,–,13.2 µM (active)
C[C@H]1Oc2cc(cnc2N)-c2c(nn(C)c2C#N)CN(C)C(=O)c2ccc(F)cc21,103%,–
CCc1cnn2c(NCc3ccc[n+]([O-])c3)cc(N3CCCC[C@@H]3CCO)nc12,–,0.0935 µM (active)
O=C(O)[C@H](Cc1c[nH]c2ccccc12)N1C(=O)c2ccccc2C1=O,82.2% [at 92.2 µM],–
CC(Cc1ccc(O)c(O)c1)(NN)C(=O)O (stereo not given),90.2%,–
CC(C(C)N1CC(=O)NC(=O)C1)N1CC(=O)NC(=O)C1 (stereo not given),84.8%,–
O=C(O)c1ccc(Nc2ncc3c(n2)-c2ccc(Cl)cc2C(c2c(F)cccc2F)=NC3)cc1,–,0.662 µM (active)
O=c1oc2cc(O)ccc2s1,108%,–
NC1CCC(Nc2nc(Nc3ccc(C(=O)N4CCCCC4)cc3)c3ncn(-c4cccc(F)c4)c3n2)CC1 (stereo not given),103%,–
COc1cc(C)c(C=CC(C)=CC=CC(C)=CC(=O)O)c(C)c1C,81.7%,–
C=C1C(=CC=C2CCC[C@]3(C)[C@@H]([C@H](C)C=C[C@H](C)C(C)C)CC[C@@H]23)C[C@@H](O)C[C@@H]1O,–,20.9 µM (active)

Compound,viability,Potency
C=CCc1cccc(C=NNC(=O)CN2CCN(Cc3ccccc3)CC2)c1O,–,16.6 µM (active)
C[C@H](NC(=O)C(C#N)=Cc1cccc(Br)n1)c1ccccc1,–,3.32 µM (active)
O=C(Nc1c(Cl)cncc1Cl)c1ccc(OC(F)F)c(OCC2CC2)c1,96.9%,–
Cc1c(O)cccc1C(=O)N[C@@H](CSc1ccccc1)[C@H](O)CN1C[C@H]2CCCC[C@@H]2C[C@@H]1C(=O)NC(C)(C)C,100%,–
O=C1NC(=O)C(=Cc2ccc(-c3ccc(F)cc3O)o2)S1,–,10.5 µM (active)
O=c1[nH]c(=O)n([C@H]2C[C@@H](O)[C@@H](CO)O2)cc1I,72.5%,–
O=C1Nc2ccc(Cl)cc2C(C#CC2CC2)(C(F)(F)F)O1 (stereo not given),79.7%,–
O=C(OCC#CCSc1nnc(-c2cccc3ccccc23)o1)c1cc2ccccc2s1,100%,–
NC(=O)NN=Cc1ccc([N+](=O)[O-])o1,112%,–
C[C@@H]1[C@H](O)[C@@H](C)C=CC=CC=CC=CC=CC=CC=C[C@H](O[C@@H]2O[C@H](C)[C@H](O)[C@H](N)[C@@H]2O)C[C@@H]2O[C@](O)(C[C@@H](O)C[C@@H](O)[C@H](O)CC[C@@H](O)C[C@@H](O)CC(=O)O[C@H]1C)C[C@H](O)[C@@H]2C(=O)O,106%,–
CC=CC(=O)N(CC)c1ccccc1C,80.6%,–
N=C1SC(=Cc2ccc(-c3ccc4c(c3)C(=O)NC4=O)o2)C(=O)N1c1ccc(Br)cc1,97.2%,–
Cc1nc(NC(=O)N2CCC[C@@H]2C(N)=O)sc1-c1csc(C(C)(C)C)n1,–,1.66 µM (active)
CCCCCOC(=O)Nc1nc(=O)n([C@@H]2O[C@H](C)[C@@H](O)C2O)cc1F (stereo not given in full),104%,–
CC(=O)OCC(=O)[C@@]1(O)CC[C@H]2[C@@H]3CCC4=CC(=O)CC[C@]4(C)[C@@H]3C(=O)C[C@@]21C,101%,–
CO[C@H]1C[C@@H]2CC[C@@H](C)[C@@](O)(O2)C(=O)C(=O)N2CCCC[C@@H]2C(=O)O[C@H]([C@H](C)C[C@@H]2CC[C@H](OP(C)(C)=O)[C@H](OC)C2)CC(=O)[C@H](C)C=C(C)[C@@H](O)[C@@H](OC)C(=O)[C@H](C)C[C@H](C)C=CC=CC=C1C,85.2%,–
CCC(C)(C)c1ccc(CC(C)CN2C[C@@H](C)O[C@@H](C)C2)cc1 (stereo not given in full),100%,–
